Reference: PubChem BioAssay (NCATS)
Inconclusive results are not listed. Active and inactive are the calls of the source. Unless noted, calls follow the shape of the dose curve; as a rule, active = well fitted curve in the direction sought with a large enough effect; inconclusive = small, poorly fitted or top-dose-only effect, or another doubt; inactive = no such curve, though single readings can be large; an effect the other way counts as inactive or inconclusive.

Columns and labels:
[1] = target: alpha-glucosidase (Oryza sativa, rice) (UniProt Q653V4); assay: Counterscreen for Glucocerebrosidase Inhibitors: qHTS Assay for Rice alpha-Glucosidase at pH 5.0 (AID 997);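 also: 0% = full activity with enzyme and -100% = basal without enzyme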
In short: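 Endpoint fluorogenic assay at pH 5.0: compounds (0.7 nM to 77 uM) titrated against 4 nM rice enzyme and 400 uM 4-MU-alpha-glucoside for 20 min at room temperature; NaOH/glycine stop, read ex 365/em 440 nm, Hill-fitted AC50.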

[2] = Validation of Assay for Modulators of Lamin A Splicing (AID 1459; active = well fitted curve in the direction sought with a large enough effect in the signal ratio; the % refers to the signal ratio;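 also: cells exposed to compound for two days before reading; 0% is about no effect; ratio rise marks activators and ratio drop marks inhibitors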)
In short: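 Splicing correction read as GFP (500-530 nm) over DsRed2 (575-640 nm) object intensity after 48 h compound exposure of reporter HeLa S3 clones (600 cells/well, 2% FBS medium); ancitabine and cycloheximide titrations, 0.5% DMSO as vehicle.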

[3] = qHTS Assay for Lipid Storage Modulators (AID 1519; calls by dose curve; as to activity change, negative = inhibition: % is scaled to controls: 0 for no effect and ±100 for the full control effect); conditions: Drosophila S3 cells, BODIPY lipid droplet/cell ratio, laser cytometry, cells loaded with oleic acid; for activity change, negative = inhibition: at 57.5 µM (top of the series)
In short: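 Cells seeded at 5,000 per well were treated with compounds over a concentration series and loaded with oleic acid (400 uM, as added). Lipid droplet fluorescence (488 nm excitation, 500-530 nm channel) was read by laser-scanning cytometry and normalized to 20 uM Triacsin C.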

[4] = target: DNA repair nuclease/redox regulator APEX1 (Homo sapiens) (UniProt P27695); assay: qHTS Validation Assay for Inhibitors of the Human Apurinic/apyrimidinic Endonuclease 1 (APE1) (AID 1705;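 also: TAMRA fluorescence gain over two minutes as APE1 cuts a quenched THF abasic duplex; % is scaled to controls: 0 for no effect and ±100 for the full control effect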)
In short: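 Activity read as rising fluorescence (598 nm emission, 525 nm excitation) from incision of a TAMRA/BHQ-2 duplex carrying a THF abasic site (50 nM). Compound and enzyme sat 15 min at RT before substrate start; signal change between first and third 60-s reads.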

[5] = Counterscreen for APE1 Inhibitors: Fluorescent Dye Displacement Validation Assay (AID 1707);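 also: plate controls were ThO with dsDNA and no compound for no effect and ThO without dsDNA for full effect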
In short: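 Signal: ThO fluorescence (ex 480 nm/em 540 nm) on binding 50 nM dsDNA; displacement by test compound reduces it. Conditions: 250 nM dye, 50 mM Tris-HCl pH7.5, 2 mM MgCl2, 50mM NaCl, 0.01% Tween-20.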

[6] = target: Endonuclease 4 (Escherichia coli (strain K12)) (UniProt P0A6C1); assay: Counterscreen for APE1 Inhibitors: qHTS Validation Assay for Inhibitors of Endonuclease IV (AID 1708); also: % is scaled to controls: 0 for no effect and ±100 for the full control effect
In short: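 Read-out: fluorescence rise (ex 525/em 598 nm) from incision of a TAMRA/BHQ-2 double-stranded THF abasic-site substrate (50 nM), measured kinetically; third-minus-first read difference gave reaction progress. Enzyme 2 nM.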

[7] = qHTS for differential inhibitors of proliferation of Plasmodium falciparum line Dd2 (AID 1882); conditions: Potency: Plasmodium falciparum Dd2 proliferation inhibition; also: nearly all actives have a fitted effect of over 65% in size; also: potency is read from the fitted curve at half-maximal effect;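 as to activity change, negative = inhibition: compound exposure of 72 h on infected erythrocytes; plate controls were DMSO vehicle for no effect and 0.29 µM artemisinin for full effect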
In short: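 RBC culture, 0.3% parasitemia / 2.5% Hct final; cpd added by pin tool in DMSO; 72 h, 37 C, 5% CO2; lysis buffer + SYBR Green I, o/n RT dark; FI 485/535; norm. to artemisinin 0.29 uM and DMSO.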

[8] = qHTS for differential inhibitors of proliferation of Plasmodium falciparum line W2 (AID 1883); conditions: Potency: Plasmodium falciparum W2 proliferation inhibition;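 also: parasites grown with compound for 72 h before lysis and staining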; also: potency is read from the fitted curve at half-maximal effect;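 as to activity change, negative = inhibition: 0% = vehicle wells and -100% = control inhibitor wells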
[9] = target: Alpha-galactosidase A (Homo sapiens) (UniProt P06280); assay: Counterscreen for Glucocerebrosidase Inhibitors: qHTS Assay for Human alpha-Galactosidase at pH 4.5 (AID 992); also: 0% is about no effect
In short: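 Citrate buffer pH 4.5, Tween-20 0.005%. Enzyme 2 nM, substrate 80 uM, 20 min RT. Stop pH 10. Fluorescence Ex 365/Em 440. AC50 by Hill fit.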

[10] = qHTS for differential inhibitors of proliferation of Plasmodium falciparum line 7G8 (AID 1815);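 also: parasite growth measured after three days of incubation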; also: potency is read from the fitted curve at half-maximal effect;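 as to activity change, negative = inhibition: plate controls were vehicle wells for no effect and reference inhibitor wells for full effect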
[11] = qHTS for differential inhibitors of proliferation of Plasmodium falciparum line GB4 (AID 1816); conditions: Potency: Plasmodium falciparum GB4 proliferation inhibition;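 also: parasite growth measured after 72 h incubation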; also: potency is read from the fitted curve at half-maximal effect;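 as to activity change, negative = inhibition: 0% = vehicle DMSO and -100% = reference inhibitor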
[12] = qHTS for differential inhibitors of proliferation of Plasmodium falciparum line 3D7 (AID 1876); also: potency is read from the fitted curve at half-maximal effect
[13] = qHTS for differential inhibitors of proliferation of Plasmodium falciparum line D10 (AID 1877);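 also: parasites grown with compound for 72 h before DNA staining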; also: potency is read from the fitted curve at half-maximal effect;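 as to activity change, negative = inhibition: plate controls were vehicle wells for no effect and reference inhibitor wells for full effect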
[14] = Cell Viability - LYMP2-018 (AID 985);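 also: plate controls were DMSO only for no effect and tetraoctylammonium bromide at 92 µM for full effect; nearly all actives have a fitted effect of over 50% in size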
In short: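 2500 cells/well; 5 hr 37 C; cmpd 24 hr 37 C, complete medium; CellTiter-Glo 30 min RT; luminescence. Tetraoctylammonium bromide positive control. AC50 via Hill fit.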

[15] = Cell Viability - LYMP2-020 (AID 986);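 also: plate controls were DMSO only for no effect and tetraoctylammonium bromide at 92 µM for full effect; nearly all actives have a fitted effect of over 55% in size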
In short: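 qHTS, 2500 cells/well; 5 hr then 24 hr compound exposure, 37 C; CellTiter-Glo luminescence after 30 min RT; ATP decrease taken as cytotoxicity; AC50 via Hill equation; tetraoctylammonium bromide positive control.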

[16] = Cell Viability - LYMP2-022 (AID 987);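 also: 0% = DMSO alone and full effect = tetraoctylammonium bromide at 92 µM; nearly all actives have a fitted effect of over 55% in size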
In short: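 Luminescent ATP read-out (CellTiter-Glo, 30 min, RT) after 24 hr, 37 C compound exposure of 2500 human lymphoblastoid cells/well in complete medium. Cytotoxicity taken as concentration-dependent ATP loss; AC50 from standard Hill equation.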

[17] = Cell Viability - LYMP2-024 (AID 988);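 also: plate controls were DMSO only for no effect and 92 µM tetraoctylammonium bromide for full effect; nearly all actives have a fitted effect of over 60% in size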
In short: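 ATP-based luminescence (CellTiter-Glo, 30 min RT) after 24 h compound exposure at 37 C of 2500 lymphoblastoid cells/well; decrease in ATP taken as cytotoxicity. qHTS concentration-response fitted to standard Hill equation for AC50.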

[18] = Cell Viability - LYMP2-026 (AID 989); also: % is scaled to controls: 0 for no effect and ±100 for the full control effect; nearly all actives have a fitted effect of over 50% in size
In short: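 qHTS cytotoxicity: 2500 cells/well, 5 hr 37 C, compound 24 hr 37 C, CellTiter-Glo 30 min RT, luminescence. Tetraoctylammonium bromide positive control. AC50 via standard Hill fit.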

[19] = Cell Viability - LYMP1-002 - Assay at 24 hr (AID 993); also: % is scaled to controls: 0 for no effect and ±100 for the full control effect
In short: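 CellTiter-Glo luminescence (intracellular ATP) after 24 h compound exposure, 37 C, in LYMP1-002 human lymphoblastoid cells; decreased ATP taken as cytotoxicity. AC50 from standard Hill fit of concentration-response curves.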

[20] = Cell Viability - LYMP1-002 - Assay at 40 hr (AID 994);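 also: 0% = DMSO only and full inhibition = 92 µM tetraoctylammonium bromide; nearly all actives have a fitted effect of over 60% in size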
In short: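 qHTS cytotoxicity; 2500 cells/well, 5 hr 37 C settle, compound 40 hr 37 C. CellTiter-Glo, 30 min RT, luminescence (ATP). Concentration-response, Hill fit → AC50. Pos. ctrl tetraoctylammonium bromide.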

[21] = measured here: cell count channel max response
[22] = measured here: lipid channel max response

Chain of Alpha-galactosidase A (Homo sapiens) (P06280 whole entry, looked up): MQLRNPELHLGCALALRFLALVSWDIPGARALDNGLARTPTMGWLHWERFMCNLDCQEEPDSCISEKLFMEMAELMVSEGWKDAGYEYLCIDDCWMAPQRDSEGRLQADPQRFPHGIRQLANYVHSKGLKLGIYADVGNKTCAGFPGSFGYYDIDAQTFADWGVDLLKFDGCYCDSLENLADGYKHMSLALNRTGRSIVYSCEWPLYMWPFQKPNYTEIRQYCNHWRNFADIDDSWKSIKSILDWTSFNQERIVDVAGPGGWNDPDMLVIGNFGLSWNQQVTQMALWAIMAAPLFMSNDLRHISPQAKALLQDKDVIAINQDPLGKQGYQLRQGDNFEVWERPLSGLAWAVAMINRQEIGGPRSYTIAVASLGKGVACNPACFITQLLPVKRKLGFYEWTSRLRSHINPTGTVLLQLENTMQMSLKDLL
Chain of DNA repair nuclease/redox regulator APEX1 (Homo sapiens) (P27695 whole entry, looked up): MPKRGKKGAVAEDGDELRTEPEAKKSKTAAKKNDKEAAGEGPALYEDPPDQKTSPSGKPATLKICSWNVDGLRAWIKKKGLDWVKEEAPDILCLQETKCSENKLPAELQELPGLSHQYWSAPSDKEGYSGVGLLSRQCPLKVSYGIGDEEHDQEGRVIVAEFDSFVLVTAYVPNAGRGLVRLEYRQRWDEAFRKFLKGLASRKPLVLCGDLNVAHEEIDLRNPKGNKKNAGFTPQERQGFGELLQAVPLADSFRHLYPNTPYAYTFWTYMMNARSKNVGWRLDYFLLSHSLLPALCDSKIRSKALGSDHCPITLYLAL

Ic1ccc(N2CCN(Cc3c[nH]c4ncccc34)CC2)cc1
-23.2%: max response [3, 21]
active: Potency [8] 2.51 µM
inactive: outcome [1] | outcome [2] | activity change, negative = inhibition [3] 0.316% | Potency [4] | Potency [5] | Potency [6] | Potency [7]
-22.2%: max response [3, 22]

COc1cc2c(CCNC(C)=O)c[nH]c2cc1Cl
inactive: outcome [9] | outcome [1] | outcome [2] | activity change, negative = inhibition [3] -11.4% | Potency [5] | Potency [10] | Potency [11] | Potency [12] | Potency [13] | Potency [7]
-19%: max response [3, 21]
-30.9%: max response [3, 22]

CC(C)NCC(O)COc1cccc2ccccc12 (stereo unspecified)
active: Potency [10] 4.47 µM | Potency [11] 2.51 µM | Potency [13] 11.2 µM | Potency [7] 8.91 µM | Potency [8] 2.82 µM
inactive: Potency [14] | Potency [15] | Potency [16] | Potency [17] | Potency [18] | Potency [19] | Potency [20] | outcome [2] | activity change, negative = inhibition [3] 10.9% | Potency [5] | Potency [6]
23.9%: max response [3, 22]
7.26%: max response [3, 21]

O=C(O)c1cc(=O)c2ccccc2[nH]1
inactive: outcome [1] | outcome [2] | activity change, negative = inhibition [3] 3.93% [middle of 4 runs] | Potency [4] | Potency [5] | Potency [6] | Potency [10] | Potency [11] | Potency [12] | Potency [13] | Potency [7] | Potency [8]

Oc1ccc(C2CNCc3sccc32)cc1O (stereo unspecified)
25.9%: max response [3, 21]
inactive: outcome [2] | activity change, negative = inhibition [3] -2.2% | Potency [4] | Potency [5] | Potency [6]
25.8%: max response [3, 22]
active: Potency [10] 8.91 µM | Potency [11] 12.6 µM | Potency [13] 11.2 µM | Potency [7] 8.91 µM | Potency [8] 11.2 µM

CN1CCc2cc(O)c(O)cc2C(c2ccccc2)C1 (stereo unspecified)
inactive: outcome [2] | activity change, negative = inhibition [3] -0.441% | Potency [4] | Potency [5] | Potency [6]
29.5%: max response [3, 22]
31.9%: max response [3, 21]
active: Potency [10] 11.2 µM | Potency [11] 10 µM | Potency [13] 12.6 µM | Potency [8] 10 µM

CN1[C@@H](CC(=O)c2ccccc2)CCC[C@H]1C[C@H](O)c1ccccc1
24.6%: max response [3, 21]
23.7%: max response [3, 22]
inactive: outcome [2] | activity change, negative = inhibition [3] -1.25% | Potency [5]

O=C(Nc1ccccc1)c1cc([N+](=O)[O-])ccc1Cl
inactive: outcome [1] | outcome [2] | Potency [5] | Potency [6] | Potency [7]
active: Potency [10] 8.91 µM | Potency [11] 11.2 µM | Potency [12] 11.2 µM | Potency [13] 11.2 µM | Potency [8] 12.6 µM

CCCCN1CCC(n2c(=O)[nH]c3ccccc32)CC1
inactive: outcome [1] | outcome [2] | Potency [4] | Potency [5] | Potency [10] | Potency [11] | Potency [12] | Potency [13] | Potency [7]
active: Potency [8] 8.91 µM

O=C(OCc1ccccc1)c1ccccc1
-2.84%: max response [3, 21]
6.88%: max response [3, 22]
inactive: activity change, negative = inhibition [3] 9.34%

O=C(O)CC1CCCc2ccccc2C1O (stereo unspecified)
inactive: outcome [2] | Potency [4] | Potency [5] | Potency [10] | Potency [11] | Potency [12] | Potency [13] | Potency [7] | Potency [8]

Fc1ccc(C(OCCCc2cnc[nH]2)c2ccc(F)cc2)cc1
active: Potency [10] 1.58 µM | Potency [11] 1.26 µM | Potency [12] 1.26 µM | Potency [13] 5.01 µM | Potency [7] 8.91 µM | Potency [8] 0.794 µM
inactive: outcome [9] | outcome [1] | outcome [2] | Potency [5] | Potency [6]

O=C(O)CC[C@@H](C(=O)O)N1C(=O)c2ccccc2C1=O
inactive: outcome [9] | outcome [1] | outcome [2] | Potency [5] | Potency [10] | Potency [11] | Potency [12] | Potency [13] | Potency [7] | Potency [8]

COc1ccc(/C=C/C(=O)Nc2ccccc2C(=O)O)cc1OC
inactive: outcome [9] | outcome [1] | outcome [2] | Potency [6] | Potency [7]

Nc1nc(Cl)nc2c1ncn2[C@@H]1O[C@H](CO)[C@@H](O)[C@H]1O
inactive: activity change, negative = inhibition [3] 5.13%
7.07%: max response [3, 21]
14%: max response [3, 22]

CC(C)(C)NCC(O)COc1nsnc1N1CCOCC1 (stereo unspecified)
inactive: outcome [2] | Potency [5] | Potency [6] | Potency [12] | Potency [13] | Potency [7]

NC(=O)C(=O)O
inactive: outcome [1] | outcome [2] | Potency [4] | Potency [5] | Potency [6] | Potency [10] | Potency [11] | Potency [12] | Potency [13] | Potency [7] | Potency [8]

Clc1ccc(N2CCN(Cc3c[nH]c4ncccc34)CC2)cc1
inactive: outcome [9] | outcome [1] | outcome [2] | Potency [5] | Potency [6] | Potency [7]

CNCC[C@H](Oc1ccc(C(F)(F)F)cc1)c1ccccc1
inactive: outcome [1] | outcome [2] | Potency [5] | Potency [6]

O=C(O)/C=C/C(O)c1ccc(Cl)cc1 (stereo unspecified)
inactive: outcome [2] | Potency [5] | Potency [6] | Potency [10] | Potency [11] | Potency [12] | Potency [13] | Potency [7] | Potency [8]

CCCCC/C=C\CC(O)/C=C/c1cccc(CC(O)CCCCO)n1 (stereo unspecified)
inactive: outcome [2] | Potency [4] | Potency [5] | Potency [6] | Potency [7]
active: Potency [12] 14.1 µM

c1ccc(-c2ccccn2)nc1
inactive: outcome [1] | outcome [2] | Potency [5] | Potency [6] | Potency [11] | Potency [12] | Potency [13] | Potency [7]

Cc1cc(NC(=O)Nc2ccc3c(ccn3C)c2)sn1
inactive: outcome [1] | outcome [2] | Potency [4] | Potency [5] | Potency [7]
active: Potency [10] 7.94 µM | Potency [8] 7.94 µM

N=C(N)N
inactive: activity change, negative = inhibition [3] 4.02%
15.8%: max response [3, 21]
23.8%: max response [3, 22]
